# From PubChem BioAssay
# Shown are actives, neighbours in structure and some others; about 7.5% of the full set was active somewhere.
# SMN2 splice up – qHTS Assay for Enhancers of SMN2 Splice Variant Expression; hit rate 2.8% among 210,000; AID 1458, 2008; HEK293 SMN2-luciferase splicing reporter, luminescence, 30-36 h; Potency, µM (titrated, usually from 46.1 µM), without a hit: top-dose activity change, positive = activation, hits mostly activators; note: % of control where 0% means no effect; nearly all actives have a fitted effect of over 55% in size
#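 HEK293 cells carry an SMN2 minigene-luciferase reporter in which exon 7 inclusion puts luciferase in frame. Cells were seeded at 2000 cells/well, attached for 10-12 hours, then exposed to compounds for 30-36 hours at 37C before ONE-Glo luminescence.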
# FLuc modulator – qHTS profiling assay for firefly luciferase inhibitor/activator using purifed enzyme and Km concentrations of substrates (counterscreen for miR-21 project) | Luciferin 4-monooxygenase (Photinus pyralis), P08659 | purified FLuc, Km substrates, luminescence inhibition | Potency, µM (top dose mostly 57.5 µM), for inactives: top-dose activity change, negative = inhibition, actives largely listed as inhibitors | hit rate 6.9% among 360,000;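 note: plate controls were vehicle for no effect and reference inhibitor for full effect; nearly all actives have a fitted effect of over 55% in size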
# Target sequence (P08659 whole entry, looked up): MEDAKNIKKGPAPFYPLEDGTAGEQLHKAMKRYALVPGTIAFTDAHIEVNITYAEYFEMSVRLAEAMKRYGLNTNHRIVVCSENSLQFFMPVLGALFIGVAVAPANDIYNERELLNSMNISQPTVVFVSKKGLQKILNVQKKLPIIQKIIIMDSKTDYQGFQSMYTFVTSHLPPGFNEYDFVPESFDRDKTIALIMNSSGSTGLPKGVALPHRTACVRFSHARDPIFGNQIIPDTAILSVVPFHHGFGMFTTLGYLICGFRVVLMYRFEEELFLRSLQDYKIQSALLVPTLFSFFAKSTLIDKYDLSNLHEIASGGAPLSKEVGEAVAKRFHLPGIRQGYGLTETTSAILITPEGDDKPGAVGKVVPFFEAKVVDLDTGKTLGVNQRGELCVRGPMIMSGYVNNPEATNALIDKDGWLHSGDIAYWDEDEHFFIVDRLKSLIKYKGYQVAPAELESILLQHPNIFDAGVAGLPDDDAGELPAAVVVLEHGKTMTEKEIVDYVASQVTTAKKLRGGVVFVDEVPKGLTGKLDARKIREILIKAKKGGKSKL
#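 Purified P. pyralis luciferase (10nM final) with 10uM D-luciferin and 10uM ATP (Km levels) in 50mM Tris acetate pH 7.5, 10mM Mg acetate, 0.01% Tween-20, 0.05% BSA; qHTS 6-point titration, ~60 µM downward; luminescence read.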
# NPC1 promoter act – qHTS Assay for NPC1 Promoter Activators; Huh7 NPC1 promoter luciferase reporter, 24 h; Potency, µM (highest dose often 9.22 µM), without a hit: top-dose activation, usual class: activators; hit rate 2.4% among 320,000; AID 485313, 2010; note: % of control where 0% means no effect; nearly all actives have a fitted effect of over 60% in size
#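 In 1536-well qHTS, Huh7 cells harboring an NPC1 promoter–luciferase construct received compound for 24 h; activation was quantified by luminescence following luciferase reagent addition.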
# ELG1 genotoxic – qHTS screen for small molecules that induce genotoxicity in human embryonic kidney (HEK293T) cells expressing luciferase-tagged ELG1; HEK293T ELG1-luciferase reporter, luminescence, 16 h; Potency, µM (series often up to 46 µM), without a hit: top-dose activity change, positive = activation, usual class: activators; hit rate 1.3% among 330,000; AID 504466, 2011; note: % of control where 0% means no effect; nearly all actives have a fitted effect of over 60% in size
#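 Quantitative HTS format in 1536-well plates. HEK293T ELG1-luciferase reporter cells receive test compound and are incubated 16 hr at 37 °C, 5% CO2; ONE-Glo added, 30 min room temperature, then luminescence read.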
# Luc counter – Counterscreen for Luciferase (Kinase-Glo TM) Inhibition. Luciferin 4-monooxygenase (Photuris pensylvanica), Q27757. Kinase-Glo luciferase, ATP luminescence, 8 min. Potency, µM (titrated, usually from 38.3 µM), for inactives: at the highest dose activity change, negative = inhibition, most hits filed as inhibitors. hit rate 0.28% among 200,000; note: % is set by controls: 0 for no effect and ±100 for the full control effect; nearly all actives have a fitted effect of over 60% in size
#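 Recombinant Kinase-Glo luciferase, 10 uM ATP (linear range), luciferin; imidazole pH 7.2 / KCl / MgCl2 / Tween / BSA buffer; 8 min RT; luminescence.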
# Rab9 promoter act – qHTS Assay for Rab9 Promoter Activators; hit rate 2.8% among 320,000; Huh7 Rab9 promoter-luciferase reporter, luminescence, 24 h; AID 485297, 2010; Potency, µM (top dose mostly 9.22 µM), inactives show top-dose activation, negative = inhibition, actives largely listed as activators; note: % of control where 0% means no effect; nearly all actives have a fitted effect of over 60% in size
#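 Luciferase signal after 10 min detection reagent at ambient indicates Rab9 promoter upregulation; stably transfected Huh7 cells were treated 24 h with compound in DMSO at 37 °C, 5% CO2.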
# Starred values were filed as active, the others as inactive; ? = inconclusive; nt = not tested or not shown; [ ] = another dose, or the depositor's remark. Calls come from the whole dose curve; as a rule, active = well fitted curve in the direction sought with a large enough effect; inconclusive = small, poorly fitted or top-dose-only effect, or another doubt; inactive = no such curve, though single readings can be large; an effect the other way counts as inactive or inconclusive. Potency is the fitted concentration of half-maximal effect.
SMILES,SMN2 splice up,FLuc modulator,NPC1 promoter act,ELG1 genotoxic,Luc counter,Rab9 promoter act
CCOC(=O)CSc1nnc(-c2ccc(OC)cc2OC)o1,7.1%,9.53µM*,-0.5%,2.9%,-2.9%,1.9%
N#Cc1ccccc1NC(=O)Nc1cccc(Cl)c1,-8.7%,?,nt,nt,-8.8%,nt
Cc1cc2nc(-c3cccnc3SCC(=O)NC3CC3)[nH]c2cc1C,15.8µM*,2.69µM*,?,?,?,?
COc1ccc2nc3sc(C(=O)N4CCN(c5ccc(F)cc5)CC4)cc3cc2c1,1.9%,-1.1%,nt,nt,nt,nt
COc1ccccc1NC(=O)c1oc2ccccc2c1NC(=O)c1cccc(OC)c1OC,-1.5%,-2.1%,nt,nt,nt,nt
S=C(Nc1ccc(N2CCOCC2)cc1)Nc1ccc2nc(-c3ccco3)c(-c3ccco3)nc2c1,-11.6%,15.1µM*,1.0%,-2.4%,-0.2%,3.9%
COc1ccc(OC)c2c1C(=O)c1ccccc1C2=O,-9.7%,3.7%,0.6%,-1.8%,-3.1%,-5.8%
COc1ccc2c(c1)CCc1c(C(=O)NCc3ccco3)noc1-2,7.08µM*,7.57µM*,3.55µM*,?,0.1%,1.58µM*
Cc1ccc(OCCn2c(=S)[nH]c3c(N)ncnc32)cc1,-7.7%,?,-0.1%,4.4%,1.7%,1.5%
O=C(NCCc1c[nH]c2ccccc12)c1ccc(Br)o1,nt,nt,nt,5.2%,nt,nt
COc1ccccc1OCC(=O)Nc1nc2c(s1)CCCC2,nt,-15.3%,21.3%,-0.4%,nt,21.7%
CC(=O)N1c2ccc(S(=O)(=O)N3CCCC3)cc2CC1C(=O)NCc1ccc(N(C)C)cc1 (stereo unspecified),nt,-1.0%,16.1%,0.2%,nt,3.2%
O=C(Nc1cccc(F)c1)Nc1cccc(Cl)c1,nt,23.9µM*,29.1%,-1.5%,nt,?
Cc1ccsc1CN(C(=O)COc1ccc(Br)cc1)C1CCS(=O)(=O)C1 (stereo unspecified),7.5%,0.0%,nt,nt,nt,nt
Cc1ccccc1-n1nc(C(=O)c2cccs2)cc(-c2nc3ccccc3[nH]2)c1=N,-28.5%,1.8%,0.3%,-10.8%,5.9%,-3.8%
O=C(OCC1CO1)C1CCCCC1C(=O)OCC1CO1 (stereo unspecified),-5.0%,nt,nt,nt,nt,nt
S=C(NCCc1cccc(Cl)c1)NC1CCCCC1,nt,19µM*,3.55µM*,?,nt,2.82µM*
COc1ccc(S(=O)(=O)N2CCN(CC(=O)Nc3ccc(Cl)c(C(F)(F)F)c3)CC2)cc1,nt,-11.0%,nt,nt,nt,nt
COc1cccc(-c2nccc(-n3ccnc3)n2)c1,12.6µM*,nt,nt,nt,-3.6%,nt
CC(=O)Nc1cccc(C(=O)N/N=C/c2ccc(C)o2)c1,-22.2%,-3.2%,-5.5%,-0.9%,0.1%,-5.4%
CC(=O)Nc1ccc(C(=O)N/N=C/c2cccnc2)cc1,-95.5%[1.84 µM],10.1%,-2.2%,2.0%,-1.3%,-0.1%
CC(C)(C)c1ccc(C(=O)NCC(=O)OCC(=O)N2CCCC2)cc1,nt,15.1µM*,-0.5%,0.2%,nt,-3.5%
Cc1ccc(NC(=O)CN(C)C(=O)C(C)N2CCN(Cc3ccccc3C)CC2)cc1 (stereo unspecified),nt,8.0%,-2.1%,-1.0%,nt,-1.5%
CCN(CC)CCCCCCCCOC(=O)c1cc(OC)c(OC)c(OC)c1,21.6%,6.8%,-11.4%[46.1 µM],18.3µM*,-1.7%,-16.3%[46.1 µM]
C=CCSc1nncn1/N=C/c1ccc(OC)cc1,12.6µM*,6.75µM*,2.82µM*,20.6µM*,1.7%,2.24µM*
SMILES,SMN2 splice up,FLuc modulator,NPC1 promoter act,ELG1 genotoxic,Luc counter,Rab9 promoter act
CC(=O)c1ccc(S(=O)(=O)Nc2cccc(-c3ccc(N4CCOCC4)nn3)c2)cc1,nt,2.69µM*,?,1.8%,nt,?
O=C(CCC(=O)c1cccs1)c1cccs1,nt,4.78µM*,1.26µM*,16.4µM*,-18.2%,0.631µM*
COCC(=O)NNC(=O)c1ccccc1OC,-9.3%,-4.7%,-2.5%,-0.6%,-1.4%,-3.2%
COc1cccc(/C=C2\N=C(C3CCCCC3)OC2=O)c1OC,-14.4%,15.1µM*,0.0%,3.3%,-0.5%,0.6%
Cc1ccc(/C=N/Nc2ccccn2)s1,nt,10.7µM*,?,?,nt,?
O=C(Nc1ncccc1Cl)C1COc2ccccc2O1 (stereo unspecified),-15.2%,16.9µM*,-2.1%,?,-5.0%,9.1%
Clc1ccccc1Cn1nnc(-c2cccs2)n1,12.6µM*,15.1µM*,3.16µM*,18.4µM*,0.5%,3.55µM*
C/C(N)=C(/C#N)C(=O)COC(=O)c1cc2c(s1)CCCC2,24.1%,15.1µM*,0.6%,?,-4.0%,-19.3%
OCC1(Cc2ccccc2F)CCCN(Cc2c(F)ccc(F)c2F)C1 (stereo unspecified),nt,-1.9%,0.7%,-4.6%,nt,9.8%
O=C(/C=C/c1ccccc1)N/C(=C/c1ccccc1)C(=O)Nc1cccc(C(=O)O)c1,-9.4%,23.9µM*,-1.4%,-0.5%,1.1%,4.6%
CC(=O)Oc1ccc(C(=O)Nc2nnc(C)s2)cc1,25.6%,21.3µM*,24.5%,?,-2.5%,21.0%
COc1ccc(OC)c(C2C(C(=O)Nc3ccc(C)cc3C)=C(C)Nc3c(C(=O)Nc4ccc(F)cc4)cnn32)c1 (stereo unspecified),nt,-12.6%,nt,nt,nt,nt
O=C1NN(c2ccc(Br)cc2)C(=O)/C1=C\c1ccc(O)cc1O,nt,?,7.3%,-3.2%,nt,4.2%
CC12CCC(=O)N1C(C(=O)NNC(=O)c1ccccc1Cl)CS2 (stereo unspecified),nt,3.5%,2.1%,-1.2%,nt,-7.2%
O=C(O)c1cccc(Cl)c1Cl,-2.0%,nt,nt,nt,nt,nt
Nc1nccc(-c2cccs2)n1,14.2%,0.0%,-0.7%,0.4%,-1.3%,2.4%
Cc1cccnc1Nc1nc(-c2ccccc2)cs1,nt,1.9µM*,3.16µM*,2.59µM*,nt,3.55µM*
Clc1ccccc1Nc1nnc(-c2ccncc2)s1,3.16µM*,0.953µM*,0.562µM*,?,1.26µM*,0.447µM*
O=C1OC2C[C@H]1[C@@H]1C(=O)N(Cc3ccccc3)CCC1C2I (stereo partly specified),nt,nt,nt,nt,-0.4%[39.9 µM],nt
N#CCc1ccc(NC(=O)Nc2cccc(Cl)c2)cc1,-13.9%,16.9µM*,?,4.6%,-2.6%,29.0%
CC(C)(C)c1ccc(N2C(=N)SCC2=O)cc1,nt,-17.7%,0.2%,-2.6%,nt,-0.8%
CCCOc1ccc(/C=N/Nc2ccc(C(=O)O)cc2)c(OCCC)c1,-8.2%,5.36µM*,8.4%,?,-0.3%,?
COc1ccc(CC(=O)O/N=C(\N)c2ccc(OC)cc2)cc1,nt,?,9.5%,6.5%,nt,23.8%
